Reference: the supplement of paper PMC10338343
± gives the standard deviation.

Experiments:
[1] = tested on: MILI (PIWIL2) piRISC loaded with piRNA #1 (26 nt); assay: pre-steady-state target cleavage rate (min^-1); guide: piRNA #1 5'p-UGAGGUAGUAGGUUGUAUAGUAUCCA; higher = faster piRNA-guided slicing of the target; conditions: auxiliary factor: 500 nM mouse GTSF1
Method in brief: (§1)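 Using HEPES–potassium acetate buffer at 33 °C, 1 nM active affinity-purified piRISC with a single synthetic guide was mixed with 0.1 nM transcribed, DNA-blocked target RNA library for 0–8 or 0–960 min, with or without 500 nM GTSF1 partner protein. Uncleaved targets were sequenced and normalised to depth and to weakly complementary targets, and three trials were pooled with k3 capped at 0.0001 min^-1. A burst-and-steady-state fit gave the pre-steady-state cleavage rate.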

[2] = tested on: EfPiwi piRISC loaded with piRNA #1 (26 nt); assay: pre-steady-state target cleavage rate (min^-1); auxiliary factor: 500 nM Ephydatia muelleri Gtsf1; guide: piRNA #1 5'p-UGAGGUAGUAGGUUGUAUAGUAUCCA; MIWI and MILI are mouse PIWI proteins and EfPiwi is from a freshwater sponge; tags in brackets are library labels; higher = faster piRNA-guided slicing of the target
Method in brief: as §1

Sequence	pre-steady-state target cleavage rate [1]	pre-steady-state target cleavage rate [2]
GGAGACCAUACUAUACAACCUACCUACCUCA	0.129 ± 0.017	0.00424 ± 0.0022
GGAGACCUAACUAUACAACCUACUACCCCA	0.195 ± 0.058	0.00474 ± 0.0039
GGAGACGAUACUAUACAACCUACUACCUCG [g2:g24:cont:t1G]	0.183 ± 0.014	0.115 ± 0.037
GGAGAGGAUCCUAUACAACCUACUACCUCA	0.164 ± 0.025	0.0886 ± 0.046
GGAGACGAUACUAUUCAUCCUACUACCUCA	0.264 ± 0.021	0.00763 ± 0.0036
GGAGACCUAUGAUUACAACCUACUCACCUCA	0.00473 ± 0.0023	< 0.0001
GGAGACCAUUCUAAACAACCUACUACCUCA	0.0936 ± 0.012	0.00894 ± 0.0049
GGAGACCUUAGUAUACAACCUACUACCUGA	0.0569 ± 0.0097	0.00359 ± 0.0036
GGAGACGAUACUAUAGAACCUACUACCUCA	0.184 ± 0.015	0.00433 ± 0.0017
GGAGACGAUACUAUACUACCUUCUACCUCA	0.025 ± 0.0053	0.00418 ± 0.0025
GGAGAGGUUACUAUACAACCUACAACCUCA	0.0663 ± 0.015	0.00313 ± 0.0018
GGAGACCAUACUAUACAACCUACUGCCUCA	0.139 ± 0.015	0.00606 ± 0.0025
GGAGAGGAUACUAUAGCAACCUACUACCUCA	0.129 ± 0.012	0.0429 ± 0.019
GGAGACGAUACUAUUCAACCUACUACCACA	0.161 ± 0.014	0.00322 ± 0.0017
GGAGUGGAUACUAAUCAACCUACUACCUCA	0.144 ± 0.01	0.00495 ± 0.0038
GGAGACCAUACUAUACAACCUACUUCCACA	0.0785 ± 0.018	0.0032 ± 0.0032
GGAGACCUUACUAUACAACCUUCUACCUCA	0.00711 ± 0.0021	0.00767 ± 0.0037
GGAGUGGAUACUAUACAUCCUACUUCCUCA	0.0127 ± 0.0032	0.00326 ± 0.0017
GGAGACGAUACUAUACAACCUACAACCUGA	0.0121 ± 0.0074	0.00441 ± 0.0022
GGAGACGAUACUAUUCAACCUACUACCUGA	0.105 ± 0.017	0.00421 ± 0.0019
GGAGUGGAUUCUAUACAACCUAGUACCUCA	0.0634 ± 0.011	0.00168 ± 0.0013
GGAGUGGAUACUAUACAACCUUCUACCACA	0.00348 ± 0.0024	0.00272 ± 0.0016

Sequence	pre-steady-state target cleavage rate [1]	pre-steady-state target cleavage rate [2]
GGAGAGGAUACUAUACAACCAACUACGUCA	0.00609 ± 0.0018	0.00338 ± 0.0016
GGAGACCAUACUAUACAAUCUACUACCUCA	0.146 ± 0.013	0.00847 ± 0.004
GGAGACCAUAACUAUACAACCUACUACCUCA	0.135 ± 0.0094	0.138 ± 0.043
GGAGUGGAUACUAAACAACCUACUACCUGA	0.0827 ± 0.012	0.00228 ± 0.0017
GGAGACCUAACUAUACAACCUACUACCUACA	0.165 ± 0.023	0.00795 ± 0.0042
GGAGUGGAUACUAAACAACCUACUACCUCA	0.168 ± 0.0092	0.00791 ± 0.0037
GGAGUGGAUACAUAACAACCUACUACCUCA	0.113 ± 0.0099	0.00683 ± 0.0044
GGAGACGAUACUGAUACAACCUACUACCUCA	0.203 ± 0.018	0.00712 ± 0.0036
GGAGUGGAUAGUAUACAACCUACUACCUGA	0.0603 ± 0.014	0.00315 ± 0.0017
GGAGUGGAUGACUAUACAACCUACUACCUCA	0.0838 ± 0.019	0.00475 ± 0.0037
GGAGACCUAUCUAUACAACAUACUACCUCA	0.0382 ± 0.0074	0.00529 ± 0.0038
GGAGACGAUACUAUACAACCUACUAGCACA	0.00848 ± 0.0055	0.00326 ± 0.0016
GGAGUGGUUACUAUACAUCCUACUACCUCA	0.295 ± 0.014	0.00608 ± 0.0026
GGAGACGAUACUAUACAACCUACUACGAGA	0.11 ± 0.034	0.00501 ± 0.0017
GGAGACGAUACUAUACAACCUACUUACCUCA	0.169 ± 0.014	0.0069 ± 0.0023
GGAGAGGAUACUAUACAACCACUACCUCA	0.00782 ± 0.0025	0.00549 ± 0.0026
GGAGACGAUAGUAUACAACCUACUACCUGA	0.113 ± 0.017	0.0032 ± 0.0023
GGAGUGGAUACUUUACAAGCUACUACCUCA	0.192 ± 0.013	0.00397 ± 0.0024
GGAGACCUUUCUAUACAUCCUACUACCUCA	0.158 ± 0.013	0.00708 ± 0.0041
GGAGAGGAAACUAUACAUCCUACUACCUCA	0.302 ± 0.029	0.00711 ± 0.0026
GGAGACGAUACUAUACAACCUACUACCUGA	0.132 ± 0.02	0.0064 ± 0.002
GGAGACCUAUGAUAUGAACCUACUACCCCA	< 0.0001	< 0.0001

Sequence	pre-steady-state target cleavage rate [1]	pre-steady-state target cleavage rate [2]
GGAGACCUUACUAUACAACCUACUAGCUCA	0.145 ± 0.02	0.00255 ± 0.0017
GGAGACCAUACUAUACAACCUCACUACCUCA	0.00609 ± 0.0028	0.0127 ± 0.0078
GGAGACCUAACUAUACAACCUACUACUUCA	0.084 ± 0.02	0.00438 ± 0.0028
GGAGACGAUACUAUACAACGAACUACCUCA	0.00414 ± 0.0015	0.00251 ± 0.0024
GGAGACCUAUCUAUACAACCUCCUACCUCA	0.0185 ± 0.0046	0.00509 ± 0.0028
GGAGUGGAUACUAUUCAACCUACUACCUGA	0.0817 ± 0.011	0.00324 ± 0.0019
GGAGACGAUACUAUACACCCUACUACCUCA	0.081 ± 0.0091	0.011 ± 0.0045
GGAGAGGAUACUAUACUACCUAGUACCUCA	0.00407 ± 0.0037	0.00301 ± 0.0017
GGAGUGGAUACUAUACAUGGAUGAUGGAGA [g14:g26:cont:t1A]	< 0.0001	< 0.0001
GGAGACGAUACUAUACAAGGUACUACCUCA	0.0884 ± 0.013	0.00393 ± 0.0023
GGAGUGGAUACUAUACAACCUACGUACCUCA	0.118 ± 0.014	0.00401 ± 0.0015
GGAGUGGUUACUAUACAACCAACUACCUCA	0.00796 ± 0.0019	0.0036 ± 0.0014
GGAGAGGAUACUAUUCAACCAACUACCUCA	0.00614 ± 0.0021	0.00354 ± 0.0021
GGAGUGGAUACAUAUACAACCUACUACCUCA	0.114 ± 0.011	0.0717 ± 0.027
GGAGAGUAUACUAUACAACCUACUACCUCA	0.184 ± 0.011	0.0182 ± 0.0087
GGAGUGGAUACUAUACAACCUACUACCUCU [g2:g26:cont:t1U]	0.231 ± 0.019	1.05 ± 0.27
GGAGACCUUACAUUACAACCUACUACCUCA	0.0294 ± 0.0055	0.00334 ± 0.0033
GGAGACCAUACUAUACAACCUACUACCUAA	0.139 ± 0.015	0.0194 ± 0.0072
GGAGACCUAUGAUUACAACCUACUACCUCA [g2:g17:cont:t1A]	0.00593 ± 0.0026	0.00451 ± 0.0032
GGAGUGUGAUACUAUACAACCUACUACCUCA	0.179 ± 0.0087	0.0158 ± 0.0069
GGAGACCUUACUAGUACAACCUACUACCUCA	0.0945 ± 0.0095	0.00695 ± 0.0046
GGAGAGGUUACUAUACAACCAACUACCUCA	0.00725 ± 0.0016	0.00401 ± 0.002
